HCV inh: inhibitors of hepatitis C virus infection | Huh7.5.1 HCVcc-Cre infection, luciferase reporter, 44 h | Potency, µM (series often up to 41.8 µM), for the others: at the highest dose activity change, negative = inhibition, most hits filed as inhibitors | actives 3.4% (n = 340,000) | AID 651820; also: potency is read from the fitted curve at half-maximal effect
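Infectious HCVcc-Cre (~0.5 moi) was added to cells just after compound, with cells seeded 4 h earlier at 1,000 per well. Luciferase activity after 44 h culture reported infection; substrate was incubated 15 min at room temperature before reading.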
HCMV antiviral: blocks human cytomegalovirus replication. HFF cells, HCMV-luciferase reporter, 72 h; hits give low values. activity change, negative = inhibition, % at 57.5 µM. actives 4.5% (n = 410,000). AID 1259415; in the data active = activity change below about -60%; inconclusive = no clear call, values can overlap the other calls; inactive = above about -39%
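After 16 h attachment at 37C, HFF cells received test compound and HCMV-luciferase (1 PFU/cell); reporter luminescence read 72 h later, data normalized against buffer-only and known inhibitor Salinomycin.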
Pf growth 48h: P. falciparum growth inhibition at 48 hours (one generation) | actives 5.9% (n = 310,000) | P. falciparum luciferase growth in erythrocytes, 48 h | AID 504832 | Potency, µM (titrated, usually from 28.7 µM), inactives show top-dose activity change, negative = inhibition, most hits filed as inhibitors; also: potency is read from the fitted curve at half-maximal effect
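In quantitative HTS format, infected erythrocytes bearing luciferase-reporter parasites were treated for a single generation at 37 C. Luminescence after adding detection reagent served as the growth measure.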
Pf growth 96h: P. falciparum growth inhibition at 96 hours; P. falciparum luciferase reporter growth, 96 h; Potency, µM (series often up to 28.7 µM), for inactives: top-dose activity change, negative = inhibition, most hits filed as inhibitors; actives 6.9% (n = 320,000); AID 504834; also: potency is read from the fitted curve at half-maximal effect
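Two parasite generations (96 h, 37 C, 5% CO2) of compound exposure in infected erythrocytes (0.05% parasitemia, 2% hematocrit). Luciferase-reporter P. falciparum; decreased luminescence indicates inhibited growth, aimed at apicoplast-acting delayed death.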
Numbers without * were called inactive; i = inactive; ? = inconclusive; . = not tested or not shown. Shown are actives, neighbours in structure and some others; about 13% of the full set was active somewhere. Unless noted, calls follow the shape of the dose curve; as a rule, active = well fitted inhibition curve with a large enough effect; inconclusive = small, poorly fitted or top-dose-only effect, or another doubt; inactive = no such curve, though single readings can be large or run the other way. % is scaled to controls: 0 for no effect and ±100 for the full control effect.

SMILES	HCV inh	HCMV antiviral	Pf growth 48h	Pf growth 96h
Cc1ccccc1OCc1ccc(-c2nc(C#N)c(N3CCC(C(N)=O)CC3)o2)o1	.	-37.8	.	.
CCCCN(CCCC)CCNC(=O)c1cn(C)c2ccc(S(=O)(=O)N3CCOCC3)cc2c1=O	.	-4.8	.	.
Cc1ccc(Cn2c(=O)n(-c3ccc(C)c(C)c3)c(=O)c3c(C)c(C)sc32)cc1	.	-2.4	.	.
CCNC(=S)Nc1ccc(N2CCCCC2)cc1	-23.8%	42.4	84.8%	-17.7%
O=C(NC1CCCCC1)C(c1ccc2ncccc2c1)N(Cc1cccs1)C(=O)c1cccs1 (centres undefined)	?	?	11.7µM*	?
CCOC(=O)c1cc2nc(-c3ccccc3)cc(C)n2n1	?	0.1	5.0%	?
CCOC(=O)N1CCC(NC(=O)c2cc(COc3ccccc3SC)on2)CC1	15.8µM*	-38.8	-12.5%	?
CCN(CC)S(=O)(=O)c1cccc(NC(=O)c2cc(-c3cccs3)nn2-c2ccccc2)c1	?	-25.2	-18.9%	11.7µM*
Cc1cc(C)cc(OCC(=O)NC2CCCc3ccccc32)c1 (centres undefined)	?	1.4	?	8.28µM*
CCCSCCCNC(=O)c1ccccc1NC(=O)C1=CSCCO1	-7.4%	-16.1	-29.5%	13.1µM*
COc1ccc2cc(CNc3ccc(OC)c(OC)c3)c(=O)n(CC(=O)Nc3ccc(C)cc3)c2c1	.	-18.9	.	.
COc1ccc(OCC(=O)NC2CCCN(Cc3ccc(Cl)cc3)C2)cc1 (centres undefined)	?	-0.3	13.1µM*	?
CCC(=O)c1ccc2c(c1)N(CCCN(C)C)c1ccccc1S2	?	18.1	?	?
O=C(CCCCCBr)N1CCC(CC2CC(c3cccc(Br)c3)=NO2)(C(=O)NCC2CCCCC2)CC1 (centres undefined)	12.1%	58.3	?	5.22µM*
COc1cccc(C(O)c2nc(-c3ccccc3)cs2)c1 (centres undefined)	.	-39.2	.	.
COC(=O)c1cc2oc(C)cc2n1Cc1ccc(C)cc1	.	-5.3	.	.
CCN(CC(=O)Nc1cccc(C(C)=O)c1)S(=O)(=O)c1ccc(OC)cc1	-5.0%	-26.4	4.3%	.
CCOC(=O)N1CCC(NC(=O)c2ccc3c(c2)N(Cc2ccc(F)cc2)C(=O)c2ccccc2S3=O)CC1 (centres undefined)	.	-20.7	.	.
COC(=O)CCNC(=O)N1CCN(c2nnc(C)c3c(C)n(-c4ccccc4)nc23)CC1	.	-3.8	.	.
COc1ccc(NC(=O)C(C)N2c3cccc4cccc(c34)S2(=O)=O)cc1OC (centres undefined)	6.31µM*	-79.9*	?	-16.2%
CC(=O)OC[C@]12CCC(C)=C[C@H]1O[C@@H]1[C@H](O)[C@@H](OC(C)=O)[C@@]2(C)[C@]12CO2	?	-76.9*	0.0033µM*	?
CC(C)N1C(=S)N(Cc2ccco2)C(=O)C1CC(=O)Nc1ccccc1 (centres undefined)	30.6%	1.6	1.04µM*	?
Cn1cccc1/C=C1\SC(=Nc2cccc(O)c2)NC1=O	-2.8%	24.9	2.2%	?
CCC(=O)N1c2ccc(S(=O)(=O)CCC(=O)NCc3ccc(OC)cc3)cc2CC1C (centres undefined)	.	6.8	.	.
CCCc1cc(-c2[nH]ncc2-c2ccc3c(c2)OCCCO3)c(O)cc1OC	?	-6.5	3.7µM*	.
SMILES	HCV inh	HCMV antiviral	Pf growth 48h	Pf growth 96h
CCCN1CCc2c(sc(NC(=O)c3ccc(S(=O)(=O)N4CCCC4)cc3)c2C(N)=O)C1	-5.6%	9.3	9.28µM*	?
CCN(CC)C(=O)Nc1ccc(OC[C@H](O)CNC(C)(C)C)c(C(C)=O)c1	.	.	-18.3%	-30.1%
CCN(CC)S(=O)(=O)c1ccc(N2CCOCC2)c(NC(=O)C2CCCO2)c1 (centres undefined)	5.5%	-31.1	?	8.28µM*
COCCn1c(C(=O)N(C)C)cc2c1C[C@H]1CN(C(=O)c3ccccc3)[C@@](Cc3ccc(F)cc3)(C(=O)OC)[C@@H]21	.	-35.2	.	.
Cc1ccc(N2CCN(C(=O)c3ccccc3F)CC2)c(C)c1	-17.3%	15.1	-15.3%	3.29µM*
Cc1ccc(S(=O)(=O)N[C@H](CNCc2ccccc2)C(C)C)cc1	.	-13.3	.	.
Cc1ccc(C)c(N(CC(=O)NC2CCCC2)C(=O)c2cc3cc4cc(C)ccc4nc3s2)c1	22.4µM*	-16.4	?	?
O=C(Nc1ccc(Cl)c(Cl)c1)N[C@@H]1CC[C@@H](CCn2cc(C3CCCCC3)nn2)O[C@@H]1CO	.	31.4	.	.
Cc1cccc(NC(=O)CCCn2c(C)c3cnn(-c4ccccc4)c(=O)c3c2C)c1C	.	-10.9	.	.
Cc1cc(C)c2c(CC(=O)Nc3ccc(S(=O)(=O)Nc4nc(C)cc(C)n4)cc3)coc2c1	.	-10.7	.	.
CCC(Oc1ccccc1)C(=O)Nc1ccc(O)c(-c2nc3cc(C)ccc3o2)c1 (centres undefined)	.	24.1	.	.
CCc1ccc2oc(C(=O)Nc3cc(C)ccc3C)cc(=O)c2c1	.	-33.6	.	.
Cc1cccc(NC(=S)NNC(=O)c2ccc(O)cc2O)c1C	17.5%	-98.3*	?	34.7%
O=S(=O)(Nc1ccc(Cc2ccncc2)cc1)c1ccc(Cl)cc1	11.2µM*	-65.2*	7.4%	16.0%
Cc1cc(C)c2nc(-c3cccc(Cl)c3)c(C)c(C(=O)N3CCOCC3)c2c1	?	15.3	11.7µM*	?
CCOC(=O)C1(CCCc2ccccc2)CCN(Cc2nccn2CC)CC1	10µM*	?	10.4µM*	?
COc1cc(NC(=O)Cn2c(-c3cncs3)nc3ccccc32)cc(OC)c1OC	-1.2%	93.6	2.33µM*	17.6%
Cc1cccc(C(=O)O[C@@H]2[C@H](Cc3ccccc3)NS(=O)(=O)[C@H]3C[C@@H]4C=C[C@]23O4)c1	-15.8%	-14.0	?	9.28µM*
COc1ccc(-c2nc3cnccn3c2Nc2ccc3c(c2)OCO3)cc1	-11.1%	52.4	?	4.7%
CCCCSc1nnc2c(n1)OC(c1ccc(Br)s1)N(C(C)=O)c1ccccc1-2 (centres undefined)	.	-1.6	.	.

From PubChem
